# Tested on: VDR:RXRa (NR concentration 270 nM, RXRa partner concentration 90 nM)
# Test: PBM binding z-score (relative to random genomic background probes); higher = stronger binding; sequences stand for … in GC…GCGATTGACAGCGTAGAATGAAGG
# Procedure: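 Protein-binding microarray (Agilent 4x180K custom design, double-stranded 60-nt probes: 5' GC cap, 34-nt variable region, 24-nt constant primer region; full probe sequence given). Purified or IVT nuclear receptor:RXRα heterodimers (3:1 NR:RXRα, mostly 270:90 nM) or homodimers were incubated for 1 h in PBS with 2% milk and no ligand, then detected with Alexa488 antibodies. Fluorescence from o1-orientation probes (~5 replicates averaged) was converted to z-scores against 500 random hg19 background probes. Variable regions are seed direct-repeat (DR0–DR5) sites, all their single-nucleotide variants and half-site ablations.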
row,Sequence,PBM binding z-score
1,CCTAGCAGGCCAATCTGGGTCACTCACGGCTTGA,0.411
2,GCATATAGGGAATACAAGGTGAAAGTCCGATTGT,0.0593
3,TCTCGCAGGACACGAAAGGTCAGAGCTCGACATC,2.89
4,CCAGACAGGTGAAAGGTAATTCAGTCTGGTACGC,0.632
5,CTCGAAAGGTCGGTTGAGGTGAGTTTACGGATAA,3.29
6,AGACCAAGGTGATCGTGAGGTCGTTGATACTAAC,3.12
7,CGTCAATGTTCAACTAAGGTAACGTAAAGCACGC,0.565
8,CGAACGAAGGCATGAGTTGATAGCAAATGCCGAT,-0.373
9,ACTAGTTGGTCAGGTGAGGTCACACACAATTCGG,4.8
10,AATACAGGGTCAGTAGGCCAGAGTAGGTACGAAT,2.65
11,CCTGCTAGGTCATGGTCACCTAATCTACAGTATG,2.03
12,TAGCCTAGGTCACTCAGGGGCCAGTATAGAAAGC,2.42
13,CCTACTGGGCCACGAAAGGTCGTTGATTCAGTGA,1.74
14,CAAACTAGGTCACAGAGGTCAAAGTGCGTGCGTA,8.02
15,TTAATGAGGTTAAAGATCAGGGAACGTGGCGTCG,2.4
16,ATCTCTAGGTAACAAGTTCATTGAAAGAGAGGAC,3.84
17,ACTTACGGGTCAACGAGGTTATCGCACGCGTATA,7.77
18,CCTAGCAGGCCAATCTGGGTCACTCGAGGCTTGA,0.491
19,AATACAGGGTCATCGTAGGCCCGAGTACGCACAG,4.95
20,GTACCAAGGTGAATAGATCGTTGATGAGTAGGCG,-0.155

row,Sequence,PBM binding z-score
1,CAAACTAGGTAACAGAGGTCAAAGTCCGTGCGTA,5.87
2,CCTACTGGGCCTAAAAGGTCATTGATGCCGATAA,4.38
3,GATACAGGGTCAGCTAGAGGCCAGATTATGGAAA,3.57
4,AGAATGAGGTTACCAATGATCAGGGAAACGCTTG,1.18
5,CCTCGGAGGACACAAGGTCAGAGCTGTCCGCTTT,1.88
6,GCTATTAGATGAAAGGGCAACCGAATGATTCTCG,0.125
7,ACTCGGCGGACAAAGGTCAGAGCTACGCCAGTGA,2.44
8,CCTAGTTGGTCAGGAGTTCACACACCGGATATGA,3.54
9,CTAGAAAGGTCGGTTGAGGTGAGTATACGGATAA,2.4
10,ATAGAAAGGTCGACGAGGTGAGTATACACCGTTT,5.01
11,ATCTCTAGGTAAAAGATCAGTGAATCCCGAGGAT,-0.291
12,ATATGTAGGTTCAGGGTCATTCAGGTTGGTTCGC,6.03
13,AGAATGAGGTTATTAAGATCATGGAATTGCGGTC,3.3
14,CTAACTAGGTCAAGAGGTCAAAGTCCGCTTCCCG,6
15,ATCTCTAGCTAAAGATAGTTCAGTGAATGCAAAT,0.182
16,CTACCAAGGTGAACAAGGTGGTTGATTACTATTC,1.84
17,ATATGTAGGTTAGCTGGGGCCATTCAGACTAGGC,1.97
18,ACTAGCAGGCCAAGGGTCACTGAAGATTAGTCCG,2.81
19,ATCTGTAGGTTAGCTGGGGTCATTCAGACTAGGC,6.14
20,ACAGATAGGTGATGAAGGTAACTCAGGCTATCAT,0.219

# From the supplement of paper PMC6555819
